Bioassay records from PubChem.
Pf growth 96h: Primary qHTS for delayed death inhibitors of the malarial parasite plastid, 96 hour incubation; P. falciparum luciferase reporter growth, 96 h; Potency, µM (titrated, usually from 28.7 µM), most hits filed as inhibitors; 320,000 compounds, 6.9% hits
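Parasite growth measured via integrated firefly luciferase reporter in P. falciparum. Infected erythrocytes at 2% hematocrit, 0.05% parasitemia final were treated 96 hours at 37 C under 5% CO2, and luminescence was read.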
SARS PLpro yeast: qHTS of Yeast-based Assay for SARS-CoV PLP; S. cerevisiae expressing SARS-CoV PLpro, growth rescue; Potency, µM (titrated, usually from 32.9 µM), actives largely listed as activators; 330,000 compounds, 0.19% hits; AID 485353, 2010; calls by dose curve; note: nearly all actives have a fitted effect of over 55% in size
AMA1-RON2 inh: qHTS for Inhibitors of AMA1-RON; Towards Development of Antimalarial Drug Lead: Primary Screen. AlphaScreen AMA1-biotinylated RON2 peptide binding. 360,000 compounds, 0.2% hits. Potency, µM (series often up to 58.2 µM), actives largely listed as inhibitors. Plasmodium falciparum AMA1 (3D7) - RON2 peptide interaction; note: nearly all actives have a fitted effect of over 45% in size
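AMA1 (3D7) with his tag at 25 nM final met compounds first, then biotinylated RON2 peptide at 25 nM; detection used donor plus acceptor beads, 10 µg/mL apiece, read by AlphaScreen after 30 min at room temperature.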
HCV inhibitor: qHTS Assay for Inhibitors of Hepatitis C Virus (HCV). Huh7.5.1 HCVcc-Cre infection, luciferase reporter, 44 h. Potency, µM (series often up to 41.8 µM), most hits filed as inhibitors. 340,000 compounds, 3.4% hits. AID 651820, 2012
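Seed cells (1,000/well) for 4 h; treat with compound and infect with HCVcc-Cre, moi about 0.5. Incubate 44 h, then detect luciferase activity.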
Pf growth 48h: Primary qHTS for delayed death inhibitors of the malarial parasite plastid, 48 hour incubation | P. falciparum luciferase growth in erythrocytes, 48 h | Potency, µM (series often up to 28.7 µM), most hits filed as inhibitors | 310,000 compounds, 5.9% hits
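Firefly luciferase activity from engineered P. falciparum reports growth; inhibitors lower the luminescent signal. Cultures contained 2% hematocrit erythrocytes at 0.1% final parasitemia.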
NS1 inh: qHTS Assay for Inhibitors of Influenza NS1 Protein Function; Potency, µM (highest dose often 46.1 µM); 270,000 compounds, 0.4% hits; AID 2326, 2010; calls by dose curve; note: actives are rising curves; nearly all actives have a fitted effect of over 50% in size
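Read-out: OD600 growth recovery of NS1-expressing budding yeast. Cells grown overnight at 30C in -URA glucose medium, washed, resuspended and diluted 1:100 in 2% galactose assay medium, pH 6.0. Same strain lacking NS1 served as positive control.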
A number is an active result; – = inactive; ? = inconclusive; · = no result given; [ ] = remark or other dose. Sampled rows, rich in hits. Any-hit rate of the full collection: about 12%. Unless noted, calls come from the whole dose curve; as a rule, active = well fitted curve in the direction sought with a large enough effect; inconclusive = small, poorly fitted or top-dose-only effect, or another doubt; inactive = no such curve, though single readings can be large; an effect the other way counts as inactive or inconclusive.

SMILES | Pf growth 96h | SARS PLpro yeast | AMA1-RON2 inh | HCV inhibitor | Pf growth 48h | NS1 inh
O=C1C(=Cc2ccccn2)CCc2ccccc21 | · | · | – | · | · | ·
CCc1nc2ccc(C(=O)NCCC(C)C)cn2c1N(CCN(C)C)CC1CC1 | · | · | – | · | · | ·
Cc1cccn2c(=O)c3cc(C(=O)NC4CCCCC4)c(=N)n(Cc4ccccc4)c3nc12 | ? | – | – | – | – | –
COc1ccc2[nH]c3c(c2c1)CCN1C(=O)C(CC(=O)NCC24CC5CC(CC(C5)C2)C4)C[C@H](C(=O)N2CCCCC2)[C@@]31C (stereo partly drawn) | · | – | – | 25µM | · | ·
Cc1n[nH]c(=S)n1/N=C/c1cccc(OCc2ccccc2)c1 | – | – | – | – | 2.62µM | –
Cc1ncc(CO)c(/C=N/NC(=O)c2ccc(O)cc2)c1O | ? | – | – | – | 2.08µM | ?
Nn1cnc2scc(-c3ccc(Cl)cc3)c2c1=O | 5.2µM | – | – | – | – | –
CC(C)(C)c1cc(C(=O)NN)n(Cc2ccc(F)cc2)n1 | ? | – | – | ? | ? | ?
COc1ccc(SC[C@H](Cc2ccccc2)N2CC[C@@H](NC(=O)OCc3ccccc3)CCC2=O)cc1 | ? | – | – | ? | 7.4µM | ·
COC(=O)CCC(=O)Nc1cccc([N+](=O)[O-])c1 | 12µM | – | – | – | – | ·
O=C(CCc1nnc(COc2ccccc2)o1)NCc1ccc(Cl)s1 | 15µM | – | – | – | – | –
C/C(=N\Nc1ccc(Cl)c(Cl)c1)c1ccc(-n2ccnc2)cc1 | 4.7µM | – | – | ? | 12µM | –
CN(Cc1cccc2cnccc12)C(=O)c1cc(COc2ccc(F)cc2F)on1 | – | – | – | 8.91µM | ? | –
C[C@H](NC(=O)C1CC(=O)N(c2ccc3c(c2)OCCO3)C1)C(=O)N1CCCCC1 (stereo partly drawn) | – | – | – | – | – | –
COc1ccc(C2/C(=C(/O)c3ccc(C)cc3)C(=O)C(=O)N2CCCN2CCOCC2)cc1 (stereo not drawn) | ? | – | – | – | – | –
CC1CN(c2ccc([N+](=O)[O-])c(NCCOc3ccc(Cl)cc3)c2)CC(C)N1 (stereo not drawn) | – | – | – | 8.91µM | ? | –
O=C(C1=C(O)C(=O)N(CCN2CCOCC2)C1c1cccnc1)c1cc2ccccc2o1 (stereo not drawn) | · | – | – | – | – | –
COc1ccc(CCNC(=O)C(=O)NCC2CCCO2)cc1 (stereo not drawn) | 4.1µM | – | – | – | – | –
Cc1cc(C)cc(N2CCCn3c2nc2c3c(=O)[nH]c(=O)n2C)c1 | – | – | – | – | – | –
Cc1ccc2c(c1)N(CC(=O)N1CCCC1)C(=O)c1cccnc1O2 | – | – | – | – | – | –
Cc1nc(SCC(=O)c2cc(C)n(C3CC3)c2C)c2ccccc2n1 | · | · | – | · | · | ·
O=C(COc1ccc(Cl)cc1)Nc1cnn(Cc2c(Cl)cccc2Cl)c1 | ? | – | – | ? | – | –
O=C(O)c1cccc(-c2nc3ccccc3[nH]2)c1 | 2.3µM | – | – | – | – | –
Oc1c(Br)cccc1/C=N/c1ncn[nH]1 | ? | – | – | – | – | –
O=C(C1c2ccccc2Oc2ccccc21)N1CCN(c2ccc(Cl)cc2)CC1 | 2.1µM | – | – | ? | · | –
SMILES | Pf growth 96h | SARS PLpro yeast | AMA1-RON2 inh | HCV inhibitor | Pf growth 48h | NS1 inh
COc1ccc(N2C(=O)C3CCCN3C2c2ccc(Cl)cc2)cc1 (stereo not drawn) | 9.28µM | ? | – | – | · | ?
O=C(NCc1ccncc1)c1cn(-c2ccccc2)nc1-c1cccnc1 | ? | – | – | – | 14.7µM | ·
CC(C)Oc1ccc(S(=O)(=O)N2CCOCC2)cc1NC(=O)Cc1c(F)cccc1Cl | ? | – | – | ? | ? | ·
Cc1ccc(-c2nn(-c3ccccc3)cc2C(=O)NCC(c2cccs2)N2CCOCC2)cc1 (stereo not drawn) | ? | – | – | ? | ? | ·
COc1cc(C(C)=O)ccc1OCC(=O)OCCCOC(=O)COc1ccc(C(C)=O)cc1OC | – | – | – | – | – | –
COc1ccc(CC(=O)NNC(=O)c2cccs2)cc1 | 2.9µM | – | – | – | – | –
Cc1ccc2[nH]c3c(N4CCN(Cc5ccccc5)CC4)ncnc3c2c1 | · | – | – | ? | 1.65µM | –
Cc1ccc(NC(=O)c2ccccc2NS(=O)(=O)c2ccc(Cl)s2)cc1S(=O)(=O)N1CCOCC1 | ? | – | – | ? | 12µM | –
NC1CCN(c2c(F)cc3c(=O)c(C(=O)O)cn(C4CC4)c3c2Cl)C1 (stereo not drawn) | 0.74µM | – | – | – | 5.9µM | –
CCCCN(C)CCN1C(=O)C2C(C(=O)Nc3ccc(Cl)cc3)C3C=CC2(O3)C1C(=O)NC1CCCCC1 (stereo not drawn) | – | – | – | ? | 10.4µM | –
COc1ccccc1NC(=O)c1ccc(NC(=O)COC(=O)CCC2CCCC2)cc1 | – | – | – | – | – | –
Cc1cc(C)c2nc(N3CCCC(C(=O)NCCCN4CCOCC4)C3)sc2c1 (stereo not drawn) | · | – | – | ? | – | –
O=C(c1ccco1)N1CCN(CCOCCOc2cccc3ccccc23)CC1 | 11.7µM | – | – | – | · | –
CCC1CN(S(=O)(=O)c2cc(-c3cc(C)no3)ccc2OC)c2cc(C)ccc2O1 (stereo not drawn) | ? | – | – | ? | 10µM | –
Cc1cc(Cl)ccc1OCC(=O)NCC(c1cccs1)N1CCOCC1 (stereo not drawn) | ? | – | – | 10µM | 13µM | ·
COCCn1c(NC(=S)NC(=O)C2CC2)cc(=O)[nH]c1=O | – | – | – | – | – | –
O=C(CN1CCC(C(O)(c2ccccc2)c2ccccc2)CC1)Nc1ccccc1 | ? | – | – | ? | 10µM | –
CCOC1=CC2=C(C(=O)C(Cl)=CC2=O)[C@@H]2CN(S(=O)(=O)c3ccc(C)cc3)[C@@H](c3ccccc3)[C@H]12 | · | · | – | · | · | ·
O=C1c2ccccc2C(=O)N1c1ccc(Cc2ccc(N3C(=O)c4ccccc4C3=O)cc2)cc1 | · | · | · | · | · | –
CCN(CC)S(=O)(=O)c1ccc(N2CCOCC2)c(NC(=O)c2ccccc2)c1 | ? | – | – | – | ? | –
c1ccc(CN2CCN(c3ncccn3)CC2)cc1 | – | – | – | – | – | –
C[C@@H]1CN([C@H](C)CO)C(=O)c2cc(Br)cnc2O[C@@H]1CN(C)C(=O)NC1CCCC1 | · | · | – | · | · | ·
O=C(COC(=O)C1CCCO1)Nc1cccc(C(F)(F)F)c1 (stereo not drawn) | 7.4µM | – | – | – | – | –
COc1cc(C(=O)NCC(c2ccco2)N2CCCC2)ccc1OCc1ccc(Cl)cc1Cl (stereo not drawn) | · | · | – | ? | · | ·
COc1cc(NC(=O)OCc2ccccc2)c2ncccc2c1 | · | · | – | 14µM | · | ·
Cc1c(C(N)=O)sc2nc(-c3ccccc3)cn12 | 10µM | – | – | ? | – | –
O=C(COc1ccc(S(=O)(=O)N2CCOCC2)cc1)Nc1ccc2c(c1)OCCO2 | · | – | – | – | ? | –
